SARS PLpro yeast: blocks SARS-CoV papain-like protease in a yeast assay; S. cerevisiae expressing SARS-CoV PLpro, growth rescue; Potency, µM (doses to about 32.9 µM), without a hit: top-dose activity, positive = growth rescue, hits mostly activators; 330,000 tested, 0.19% active; further: potency means the concentration at half of the fitted maximal effect; 0% is about no effect; nearly all actives have a fitted effect of over 55% in size
CHX counter: counter-screen hit for Shiga toxin inhibitors, cycloheximide; cell reporter, cycloheximide protein synthesis inhibition counterscreen; max response, %; 300,000 tested, 12% active; in the data active means max response mostly above about 13%, no sharp cut-off; inactive means mostly below about 14%; further: read at 38.3 µM for the half of the compounds with a filed dose; 0% is about no effect
NS1 inh: influenza NS1 inhibition. AID 2326. Potency, µM (series often up to 46.1 µM), without a hit: top-dose activity, positive = more growth. 270,000 tested, 0.4% active; further: potency means the concentration at half of the fitted maximal effect; actives are rising curves; nearly all actives have a fitted effect of over 50% in size
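S. cerevisiae expressing influenza A NS1, grown in glucose, washed, then diluted 1:100 into pH 6.0 -URA galactose medium with 23 nl compound. Growth recovery read as OD600; NS1-free strain serves as control.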
Shiga toxin inh: Shiga toxin inhibition. 290,000 tested, 9.2% active. Vero cells, Shiga toxin protein synthesis inhibition reporter. inhibition, % at 38.7 µM. AID 2315; in the data active means inhibition mostly above about 28%, no sharp cut-off; inactive means mostly below about 43%; further: 0% is about no effect
* hit, by the source's call; ? = inconclusive; . = no result given. In the library only some 12% were active in any assay of this set; here they are far more common. Unless noted, the call rests on the fitted dose curve.

SMILES	SARS PLpro yeast	CHX counter	NS1 inh	Shiga toxin inh
CCOC(=O)c1c(C)c(C(=O)Nc2ccc3c(c2)OCCO3)c(C)n1C	5%	22*	5%	55*
CC(=O)OCC(=O)c1c[nH]c2ccccc12	-10%	13	0%	19
O=S(=O)(NCCc1ccccc1)c1cccs1	0%	-2	3%	-7
O=C(Nc1cccc(Cl)c1)Nc1ccon1	-6%	17	-36%	16
CCOC(=O)c1nn(-c2ccc(F)cc2)cc1O	-4%	52*	.	115*
O=C(Nc1cccc(F)c1)NC1(C(=O)NCC2CCCO2)CCCCC1 (centres undefined)	-4%	-3	10%	4
CCOc1ccccc1Nc1ccc(C(=O)O)cc1N	-3%	10	-7%	-6
O=C(Nc1nccs1)C(=O)c1c[nH]c2ccccc12	-16%	71*	-42%	146*
CC1CCN(CC(=O)N2CCc3ccccc32)CC1	3%	17*	-15%	25
CC1CCCCN1C(=O)C1CC(c2ccc(F)cc2)=NO1 (centres undefined)	1%	59*	-9%	90*
CC(C)OC(=O)c1c(NC(=O)c2cccs2)sc2c1CCCC2	9%	5	-6%	36
CCOC(=O)c1c(C)nn(Cc2cccc(Cl)c2)c1N	-18%	-3	?	-11
CCS(=O)(=O)Nc1ccc(C2=NN(C(=O)c3ccccc3)C(c3cccs3)C2)cc1 (centres undefined)	1%	0	2%	0
N#C/C(=C\c1ccc(OCc2ccc(C(=O)O)cc2)cc1)C(=O)NCc1ccccc1	1%	-2	18%	.
CN(C)C(CNC(=O)c1cc(S(=O)(=O)N2CCOCC2)ccc1F)c1cccs1 (centres undefined)	3%	.	.	.
CC(=O)c1cccc(OCc2cc(C(=O)N(C)C(C)c3ccccn3)no2)c1 (centres undefined)	2%	8	-2%	17
O=C(Nc1nc(-c2nc3ccccc3s2)cs1)c1ccco1	-7%	30*	-40%	66*
O=C1c2ccccc2C(=O)N1CCSc1ccccc1	-1%	34*	-7%	61
CCOc1c(Cl)cc(C(=O)Nc2cccc(C(=O)O)c2)cc1Cl	0%	43*	-1%	69*
C[C@@H](C(=O)Nc1ccc2ccccc2c1)[C@H]1C[C@]1(C)[C@H](NP(=O)(c1ccccc1)c1ccccc1)c1ccccc1	5%	-3	?	6
COc1ccc2nc(Nc3nc(CSc4nnnn4-c4ccccc4)cc(=O)[nH]3)nc(C)c2c1	-1%	-3	-4%	-11
CCOCCCNC(=O)C1CCN(Cc2cccc(OCc3ccccc3)c2)CC1	11%	7	15%	1
CCCCOc1ccc(C(=O)OCC(=O)NC2CCCC2)cc1	-1%	-5	0%	-11
CCCN1CCN(C(=O)c2c(Cl)cnn2C)CC1	-7%	-3	-9%	12
COc1cccc(NC(=O)c2ccc(-c3ccc([N+](=O)[O-])cc3)o2)c1	-1%	18*	1%	70*
SMILES	SARS PLpro yeast	CHX counter	NS1 inh	Shiga toxin inh
O=C(NCC1CCCO1)c1csc2c1CCCCC2 (centres undefined)	-2%	11	-8%	7
CCOC(=O)C1(CCc2ccccc2)CCN(C(=O)c2cnc(C)cn2)CC1	-1%	29*	2%	83*
Cc1cc(=O)n2ccsc2n1	-25%	-1	-4%	-10
FC(F)Oc1ccc(/C=N/N2CCCCC2)c(OC(F)F)c1	1%	32*	.	79*
Cc1ccc(-n2c(C)cc(C(=O)CSc3nncs3)c2C)cc1	-13%	45*	-143%	105*
COc1cccc(-c2c(C#N)c(SC)nc3cc(C)nn23)c1	0%	1	1%	-8
O=C(Nc1ccc2[nH]c3c(c2c1)CCCC3)c1ccco1	1%	14*	-36%	42*
Cc1cc(-c2nnc(CCC(=O)NCc3ccc(OC(F)(F)F)cc3)o2)no1	10%	16*	11%	29
COc1cccc(C(=O)N2CCN(S(C)(=O)=O)CC2)c1	5%	-1	-1%	-9
Cn1ccnc1SCC(=O)Nc1ccc(Cl)cn1	0%	23*	.	31
CCn1cc(C(=O)NC(=S)Nc2ccccc2Br)cn1	16%	23*	-2%	41*
O=C(Nc1cc(S(=O)(=O)N2CCCCC2)ccc1N1CCOCC1)c1ccc(C(F)(F)F)cc1	4%	.	.	.
CCCCN1CC(O)=C(c2nc3ccccc3s2)C1=N	-6%	25*	-47%	44
Fc1ccc(NC(=S)NCCN2CCOCC2)c(F)c1F	-1%	9	0%	13
COc1cccc(Oc2cc(Cl)nc(N)n2)c1	-2%	16*	-2%	21*
C[C@@H](CNC(N)=O)NC(N)=O	.	.	6%	.
CCOC(=O)c1[nH]c(C=O)c(C(=O)OCC)c1C	13%	-3	-2%	-3
O=C1NC[C@@H](Cc2cccc3ccccc23)N(CCC23CC4CC(CC(C4)C2)C3)C1=O	-9%	.	.	.
O=C(COc1ccc(F)cc1)Nc1ccc(S(=O)(=O)Nc2ncccn2)cc1	-1%	.	.	.
CCCOc1ccc(CNC(=O)C2CCN(c3nnc(N4CCCC4=O)s3)CC2)cc1	3%	-3	15%	-2
Fc1cccc(C2CCCCN2Cc2nc(C3CC3)no2)c1 (centres undefined)	0%	-1	2%	4
O=C(Nc1ccc2ccccc2n1)c1ccccc1Br	-3%	41*	3%	131*
O=C(/C=C/Nc1ccccc1)c1ccccc1	-22%	27*	-36%	29
O=C(O)c1ccccc1-c1ccccc1C(=O)Nc1ccc(-c2nc3cc(Cl)ccc3o2)cc1	1%	26*	16%	62*
CCN(CC(=O)Nc1ccc(NC(C)=O)cc1)C(=O)c1cc2c(s1)CCCCC2	1%	.	.	.
SMILES	SARS PLpro yeast	CHX counter	NS1 inh	Shiga toxin inh
Fc1ccc(-c2c[nH]c(=S)n2Cc2ccccc2)cc1	18%	-3	.	-3
COc1cc(/C=N/Nc2ccc(C(F)(F)F)cn2)ccc1O	-3%	31*	.	127*
c1ccc2c(CN3CCCCC3)c[nH]c2c1	0%	4	2%	-4
COc1ccccc1C1=NOC(COC(=O)c2ccc(Br)cc2)C1 (centres undefined)	-38%	2	-6%	1
C/C(=N\NC(=O)c1ccc(N(C)C)cc1)c1ccc(C)cc1C	-9%	21	-10%	24*
CCCCCCC(=O)c1c(C)[nH]c(C(=O)OCC)c1C	-12%	30*	-15%	81*
Nc1nc(SCc2ccccc2)n[nH]1	0%	11*	2%	19
FC(F)(F)c1ccc(NCCc2ccccc2)nc1	-3%	14*	-9%	19
CCCCNC(=O)C1(O)c2cc(Br)ccc2NC(=O)N1c1cccc(OC)c1 (centres undefined)	-1%	-2	8%	-6
O=C(CCC(=O)c1ccc(F)cc1)Nc1cccc(Br)c1	1%	5	-3%	-1
Cc1cccc(Cn2ncc(Cl)c(Cl)c2=O)c1	-19%	24*	-43%	32
O=C(CSc1nnc(NC(=O)c2ccccc2Cl)s1)NC1CC1	-4%	39*	4%	61*

From PubChem
